Experimental data from PubChem BioAssay (EPA / NIEHS).
The source made the active and inactive calls. Rule for the calls: active = hit-call score of the fitted dose curve at least 0.9, where 1 is the maximum; inactive = score below 0.9.

Assays:
[1] = ATG_CRE_CIS: Attagene CIS-FACTORIAL HepG2 Assay for human cAMP Responsive Element (CRE) binding protein 3 (AID 2282926); details: HepG2 CRE cis-reporter, Attagene multiplexed mRNA; actives raise or lower the signal
In short: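 Assay format: transient reporter transfection of HepG2, 24 h treatment, total RNA isolation with DNase I step. Reporter abundance read by fluorescence after PCR and capillary separation; DMSO-normalised gain or loss fitting.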

[2] = target: CCAAT/enhancer-binding protein beta (Homo sapiens) (UniProt P17676); experiment: ATG_C_EBP_CIS: Attagene CIS-FACTORIAL HepG2 Assay for human CCAAT/Enhancer Binding Protein (C/EBP) beta (AID 2282927); details: HepG2 Attagene cis-factorial transcription factor reporter; actives raise or lower the signal
Sequence of CCAAT/enhancer-binding protein beta (Homo sapiens) (P17676 whole entry, looked up): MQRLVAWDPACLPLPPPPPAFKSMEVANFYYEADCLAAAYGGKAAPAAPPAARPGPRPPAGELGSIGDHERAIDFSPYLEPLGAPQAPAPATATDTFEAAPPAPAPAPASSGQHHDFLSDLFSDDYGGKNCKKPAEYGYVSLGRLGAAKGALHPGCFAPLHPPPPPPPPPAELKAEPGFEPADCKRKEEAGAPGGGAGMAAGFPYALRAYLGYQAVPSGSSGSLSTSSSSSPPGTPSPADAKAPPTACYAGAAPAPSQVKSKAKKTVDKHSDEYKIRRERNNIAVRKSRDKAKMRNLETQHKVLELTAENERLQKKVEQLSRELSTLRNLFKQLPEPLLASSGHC
In short: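 HepG2, transient MRTU transfection, 24 h treatment. RT-PCR plus CE fluorescence; DMSO negative control, bidirectional fit.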

[3] = ATG_CMV_CIS: Attagene CIS-FACTORIAL HepG2 Assay for human CMV (Internal Marker) (AID 2282928); details: HepG2 CMV promoter reporter, transcription factor profiling; actives raise or lower the signal;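 note: endpoint acts as a background internal control marker rather than a target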
In short: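 Fluorescence intensity of RT-PCR-derived reporter fragments, resolved by capillary electrophoresis, gives the signal. HepG2 liver cells bearing transfected cis-element reporters were treated 24 h; activity in either direction was fit relative to DMSO-treated controls.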

[4] = ATG_DR4_LXR_CIS: Attagene CIS-FACTORIAL HepG2 Assay for human Liver X Receptor (LXR), DR4 submotif (AID 2282929); details: HepG2 Attagene DR4 cis-reporter, mRNA transcription; actives raise or lower the signal
In short: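 HepG2 cells transiently transfected with cis-promoter-driven multiplexed reporter units (DR4 element) were dosed for 24 h. Reporter mRNA was quantified by RT-PCR, fluorescent primer extension, HpaI digestion and capillary electrophoresis; bidirectional fitting versus DMSO baseline.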

[5] = ATG_AP_2_CIS: Attagene CIS-FACTORIAL HepG2 Assay for human Activator Protein 2 (AP-2) (AID 2282932); details: HepG2 AP-2 cis-reporter, Attagene transcription factor profiling; actives raise or lower the signal
In short: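 Read-out: fluorescent reporter mRNA via RT-PCR and capillary electrophoresis, 24 h post-dose in transiently transfected HepG2. Endogenous factors drive cis-promoter reporters; gain or loss of signal fitted bidirectionally against DMSO.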

[6] = ATG_E_Box_CIS: Attagene CIS-FACTORIAL HepG2 Assay for human Enhancer Box (E-box) (AID 2282936); details: HepG2 E-box cis-reporter transcription, actives raise or lower the signal
In short: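 Transiently transfected HepG2, endogenous TF-driven reporters, 24 h dosing. Readout: RT-PCR plus capillary electrophoresis of fluorescent reporter fragments. Gain or loss of signal fitted bidirectionally against DMSO baseline.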

[7] = ATG_EGR_CIS: Attagene CIS-FACTORIAL HepG2 Assay for human Early Growth Response 1 (EGR1) (AID 2282938); details: HepG2 Attagene CIS-FACTORIAL EGR reporter mRNA; actives raise or lower the signal
In short: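 HepG2 cells transiently transfected with cis-promoter-driven multiplexed reporter transcription units; reporter mRNA measured 24 h after compound dosing by RT-PCR, 6-FAM primer extension, HpaI digestion and capillary electrophoresis. Bidirectional fit versus DMSO baseline.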

[8] = ATG_M_19_CIS: Attagene CIS-FACTORIAL HepG2 Assay for M19 Transcription Factor (Internal Marker) (AID 2282939); details: HepG2 Attagene CIS-FACTORIAL M19 internal marker reporter; actives raise or lower the signal
In short: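 Following a 24 h exposure, RNA from transfected HepG2 cells was reverse-transcribed, PCR-amplified with reporter-specific primers, end-labelled with 6-FAM and HpaI-digested before capillary separation. Values represent gain or loss versus DMSO.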

[9] = ATG_Ets_CIS: Attagene CIS-FACTORIAL HepG2 Assay for human Erythroblast Transformation Specific (ETS) (AID 2282941); details: HepG2 ETS cis-reporter transcription, actives raise or lower the signal
In short: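 Multiplexed reporter transcript profiling: HepG2, 24 h treatment, total RNA to cDNA, PCR, 6-FAM labelling, HpaI cut, capillary electrophoresis. Gain- or loss-of-signal fitted against DMSO.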

[10] = target: Hepatocyte nuclear factor 3-beta (Homo sapiens) (UniProt Q9Y261); experiment: ATG_FoxA2_CIS: Attagene CIS-FACTORIAL HepG2 Assay for human Forkhead box A2 (FOXA2) (AID 2282942); details: HepG2 cis-reporter transcription factor activity, 24 h; actives raise or lower the signal
Sequence of Hepatocyte nuclear factor 3-beta (Homo sapiens) (Q9Y261 whole entry, looked up): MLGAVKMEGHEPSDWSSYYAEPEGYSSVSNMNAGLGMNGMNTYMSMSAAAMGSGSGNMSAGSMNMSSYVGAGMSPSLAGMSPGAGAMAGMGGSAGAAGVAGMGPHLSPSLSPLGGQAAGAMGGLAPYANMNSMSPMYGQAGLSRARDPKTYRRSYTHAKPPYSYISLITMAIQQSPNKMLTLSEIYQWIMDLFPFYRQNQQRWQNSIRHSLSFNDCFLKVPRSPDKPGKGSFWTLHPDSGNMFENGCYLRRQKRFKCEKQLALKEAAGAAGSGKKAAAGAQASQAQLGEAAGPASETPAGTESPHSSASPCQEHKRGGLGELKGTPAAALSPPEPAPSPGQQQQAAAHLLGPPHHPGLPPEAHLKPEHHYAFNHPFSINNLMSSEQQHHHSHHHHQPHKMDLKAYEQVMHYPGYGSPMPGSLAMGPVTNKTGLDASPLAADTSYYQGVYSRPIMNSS
In short: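 HepG2 cells transiently transfected with multiple cis-regulated reporter transcription units, dosed for 24 h. Reporter mRNA measured by RT-PCR, 6-FAM labelling, HpaI digestion and capillary electrophoresis; bidirectional fitting against DMSO baseline.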

[11] = ATG_FoxO_CIS: Attagene CIS-FACTORIAL HepG2 Assay for human Forkhead box O (FoxO) (AID 2282943); details: HepG2 Attagene cis-reporter, FoxO element, mRNA; actives raise or lower the signal
In short: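 Transfected HepG2 reporter cells exposed to test chemical for 24 h; reporter RNA measured by reverse transcription, PCR and fluorescent capillary electrophoresis; curves fitted for increases and decreases against DMSO.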

[12] = ATG_GATA_CIS: Attagene CIS-FACTORIAL HepG2 Assay for human GATA Binding Protein (AID 2282944); details: HepG2 GATA cis-element reporter, Attagene multiplex mRNA; actives raise or lower the signal
In short: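 DMSO serves as negative control and baseline for bidirectional fitting of reporter mRNA changes. HepG2 cells bearing transiently transfected cis-promoter reporters were exposed 24 h; transcripts detected via RT-PCR and capillary electrophoresis.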

[13] = ATG_M_32_CIS: Attagene CIS-FACTORIAL HepG2 Assay for M32 Transcription Factor (Internal Marker) (AID 2282949); details: HepG2 Attagene cis-factorial M32 reporter, mRNA; actives raise or lower the signal;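 note: background control marker of the multiplexed CIS panel rather than a real target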
In short: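 Transient MRTU transfection of HepG2; 24 h compound treatment; TriZol RNA, oligo(dT) RT, reporter PCR, 6-FAM primer extension, HpaI cut, CE. Gain/loss of signal vs DMSO.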

[14] = ATG_M_06_CIS: Attagene CIS-FACTORIAL HepG2 Assay for M06 Transcription Factor (Internal Marker) (AID 2282950); details: HepG2 Attagene CIS-FACTORIAL M06 internal marker reporter; actives raise or lower the signal
In short: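 Fluorescence-labelled RT-PCR products from cis-promoter reporter units, cut with HpaI and resolved by capillary electrophoresis, give the signal. Cells are human HepG2, dosed for 24 h. Serves as background control, fitted relative to DMSO.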

[15] = ATG_PXRE_CIS: Attagene CIS-FACTORIAL HepG2 Assay for human Pregnane X Receptor Element (PXRE) (AID 2282957); details: HepG2 Attagene CIS-FACTORIAL PXRE reporter, mRNA; actives raise or lower the signal
In short: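 Using HepG2 transfected with multiple reporter transcription units, endogenous factor-driven transcription was scored as reporter mRNA after 24 h exposure.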

[16] = ATG_Sox_CIS: Attagene CIS-FACTORIAL HepG2 Assay for human SRY-box transcription factor (SOX) (AID 2282960); details: HepG2 Attagene cis-factorial SOX reporter, mRNA; actives raise or lower the signal
In short: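 HepG2 cells transiently transfected with cis-element-driven multiple reporter transcription units, dosed 24 h; reporter mRNA measured by RT-PCR, FAM labelling, HpaI digestion and capillary electrophoresis. Bidirectional fit versus DMSO baseline.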

[17] = target: Transcription factor Sp1 (Homo sapiens) (UniProt P08047); experiment: ATG_Sp1_CIS: Attagene CIS-FACTORIAL HepG2 Assay for human Specificity Protein 1 (Sp1) (AID 2282961); details: HepG2 Sp1 cis-reporter transcription, actives raise or lower the signal
Sequence of Transcription factor Sp1 (Homo sapiens) (P08047 whole entry, looked up): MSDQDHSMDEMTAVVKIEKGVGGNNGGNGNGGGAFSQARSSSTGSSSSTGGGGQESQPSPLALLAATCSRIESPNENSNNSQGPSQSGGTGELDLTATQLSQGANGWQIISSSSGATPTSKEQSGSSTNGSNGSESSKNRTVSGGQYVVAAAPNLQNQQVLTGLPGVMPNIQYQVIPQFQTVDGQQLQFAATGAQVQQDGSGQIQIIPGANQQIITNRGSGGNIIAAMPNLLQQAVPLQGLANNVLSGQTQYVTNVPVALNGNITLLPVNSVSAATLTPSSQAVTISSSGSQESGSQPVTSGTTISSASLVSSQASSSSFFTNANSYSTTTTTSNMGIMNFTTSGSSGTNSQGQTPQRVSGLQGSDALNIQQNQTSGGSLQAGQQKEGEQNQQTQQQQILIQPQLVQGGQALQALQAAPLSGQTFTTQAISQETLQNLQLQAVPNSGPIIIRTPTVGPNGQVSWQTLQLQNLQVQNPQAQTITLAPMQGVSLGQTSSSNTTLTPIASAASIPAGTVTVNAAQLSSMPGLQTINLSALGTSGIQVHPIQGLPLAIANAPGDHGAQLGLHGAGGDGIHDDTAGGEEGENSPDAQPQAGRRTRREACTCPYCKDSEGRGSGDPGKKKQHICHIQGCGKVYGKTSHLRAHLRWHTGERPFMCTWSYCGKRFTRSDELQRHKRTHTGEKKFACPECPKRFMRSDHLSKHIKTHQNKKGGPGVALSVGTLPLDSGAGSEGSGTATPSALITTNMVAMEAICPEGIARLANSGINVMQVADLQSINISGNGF
In short: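 HepG2 cells transiently transfected with multiple reporter transcription units driven by cis-regulatory elements; Sp1-responsive reporter mRNA measured 24 h after dosing by RT-PCR and capillary electrophoresis fluorescence, fitted bidirectionally against DMSO baseline.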

[18] = ATG_SREBP_CIS: Attagene CIS-FACTORIAL HepG2 Assay for human Sterol Regulatory Element Binding (SREBP) (AID 2282962); details: HepG2 Attagene cis-factorial SREBP reporter, mRNA; actives raise or lower the signal
In short: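 Values derive from bidirectional curve fitting with DMSO as baseline. The underlying measurement is reporter mRNA from cis-element-regulated units in transiently transfected HepG2, quantified by RT-PCR and capillary electrophoresis after 24 h exposure.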

[19] = target: Signal transducer and activator of transcription 3 (Homo sapiens) (UniProt P40763); experiment: ATG_STAT3_CIS: Attagene CIS-FACTORIAL HepG2 Assay for human Signal Transducer and Activator of Transcription 3 (STAT3) (AID 2282963); details: HepG2, Attagene cis-factorial STAT3 reporter transcription; actives raise or lower the signal
Sequence of Signal transducer and activator of transcription 3 (Homo sapiens) (P40763 whole entry, looked up, the tested form may be a part): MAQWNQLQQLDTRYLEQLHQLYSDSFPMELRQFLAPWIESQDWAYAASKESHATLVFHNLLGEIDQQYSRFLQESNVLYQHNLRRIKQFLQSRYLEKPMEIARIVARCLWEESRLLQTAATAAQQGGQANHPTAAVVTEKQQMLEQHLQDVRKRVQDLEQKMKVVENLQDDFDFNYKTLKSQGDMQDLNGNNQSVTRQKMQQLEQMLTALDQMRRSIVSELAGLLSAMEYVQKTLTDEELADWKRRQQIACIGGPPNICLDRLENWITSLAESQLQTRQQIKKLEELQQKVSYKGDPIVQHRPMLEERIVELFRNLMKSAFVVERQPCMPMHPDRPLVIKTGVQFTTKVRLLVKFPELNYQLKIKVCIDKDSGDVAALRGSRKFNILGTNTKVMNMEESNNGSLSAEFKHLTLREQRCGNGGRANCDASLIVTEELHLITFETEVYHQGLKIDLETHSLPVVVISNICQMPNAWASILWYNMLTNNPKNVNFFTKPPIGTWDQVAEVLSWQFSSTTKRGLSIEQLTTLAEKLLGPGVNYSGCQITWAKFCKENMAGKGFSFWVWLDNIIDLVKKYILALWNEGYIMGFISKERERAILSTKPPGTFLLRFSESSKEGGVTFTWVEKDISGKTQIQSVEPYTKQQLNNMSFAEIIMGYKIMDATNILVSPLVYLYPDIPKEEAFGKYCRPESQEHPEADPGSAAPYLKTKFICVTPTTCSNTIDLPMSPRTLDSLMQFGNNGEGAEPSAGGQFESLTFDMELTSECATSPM
In short: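 Readout: fluorescent reporter mRNA fragments resolved by capillary electrophoresis. Setup: HepG2 transfected with MRTUs reporting endogenous transcription-factor activity, dosed 24 h. Gain or loss of signal fitted bidirectionally against DMSO control.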

[20] = ATG_TA_CIS: Attagene CIS-FACTORIAL HepG2 Assay for human TA Basal Promoter (AID 2282964); details: HepG2 Attagene CIS-factorial TA basal promoter reporter; actives raise or lower the signal
In short: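 Multiplexed mRNA reporter assay, HepG2, 24 h. Reporter cDNA amplified, 6-FAM primer-extended, HpaI-cut, CE-sized; DMSO = negative control and baseline.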

## Cc1ccc(N(SC(F)(Cl)Cl)S(=O)(=O)N(C)C)cc1
[1]
  outcome: inactive
[2]
  outcome: inactive
[3]
  AC50: 15.8 µM (active)
[4]
  AC50: 15.2 µM (active)
[5]
  outcome: inactive
[6]
  outcome: inactive
[7]
  AC50: 11.1 µM (active)
[8]
  outcome: inactive
[9]
  outcome: inactive
[10]
  outcome: inactive
[11]
  outcome: inactive
[12]
  outcome: inactive
[13]
  outcome: inactive
[14]
  outcome: inactive
[15]
  outcome: inactive
[16]
  AC50: 18.5 µM (active)
[17]
  AC50: 18.8 µM (active)
[18]
  outcome: inactive
[19]
  outcome: inactive
[20]
  outcome: inactive

## CN1C[C@H](C(=O)N[C@]2(C)O[C@@]3(O)[C@@H]4CCCN4C(=O)[C@H](Cc4ccccc4)N3C2=O)C=C2c3cccc4[nH]cc(c34)C[C@H]21
[1]
  outcome: inactive
[2]
  outcome: inactive
[3]
  outcome: inactive
[4]
  outcome: inactive
[5]
  outcome: inactive
[6]
  outcome: inactive
[7]
  outcome: inactive
[8]
  outcome: inactive
[9]
  outcome: inactive
[10]
  outcome: inactive
[11]
  outcome: inactive
[12]
  outcome: inactive
[13]
  outcome: inactive
[14]
  outcome: inactive
[15]
  AC50: 0.445 µM (active)
[16]
  outcome: inactive
[17]
  outcome: inactive
[18]
  AC50: 16.4 µM (active)
[19]
  outcome: inactive
[20]
  outcome: inactive

## SCc1ccco1
[1]
  outcome: inactive
[2]
  outcome: inactive
[3]
  AC50: 62.8 µM (active)
[4]
  outcome: inactive
[5]
  outcome: inactive
[6]
  outcome: inactive
[7]
  outcome: inactive
[8]
  outcome: inactive
[9]
  outcome: inactive
[10]
  outcome: inactive
[11]
  outcome: inactive
[12]
  outcome: inactive
[13]
  outcome: inactive
[14]
  outcome: inactive
[15]
  AC50: 27.7 µM (active)
[16]
  outcome: inactive
[17]
  outcome: inactive
[18]
  outcome: inactive
[19]
  outcome: inactive
[20]
  outcome: inactive

## CN(C)N
[1]
  outcome: inactive
[2]
  outcome: inactive
[3]
  outcome: inactive
[4]
  outcome: inactive
[5]
  outcome: inactive
[6]
  outcome: inactive
[7]
  outcome: inactive
[8]
  outcome: inactive
[9]
  outcome: inactive
[10]
  outcome: inactive
[11]
  outcome: inactive
[12]
  outcome: inactive
[13]
  outcome: inactive
[14]
  outcome: inactive
[15]
  outcome: inactive
[16]
  outcome: inactive
[17]
  outcome: inactive
[18]
  outcome: inactive
[19]
  outcome: inactive
[20]
  outcome: inactive

## Oc1ccc(Cl)cc1
[1]
  outcome: inactive
[2]
  outcome: inactive
[3]
  outcome: inactive
[4]
  outcome: inactive
[5]
  outcome: inactive
[6]
  outcome: inactive
[7]
  outcome: inactive
[8]
  outcome: inactive
[9]
  outcome: inactive
[10]
  outcome: inactive
[11]
  outcome: inactive
[12]
  outcome: inactive
[13]
  outcome: inactive
[14]
  outcome: inactive
[15]
  AC50: 27.9 µM (active)
[16]
  outcome: inactive
[17]
  outcome: inactive
[18]
  outcome: inactive
[19]
  outcome: inactive
[20]
  outcome: inactive

## CCOC(=O)NC(=S)Nc1ccccc1NC(=S)NC(=O)OCC
[1]
  outcome: inactive
[2]
  outcome: inactive
[3]
  outcome: inactive
[4]
  outcome: inactive
[5]
  outcome: inactive
[6]
  outcome: inactive
[7]
  outcome: inactive
[8]
  outcome: inactive
[9]
  outcome: inactive
[10]
  outcome: inactive
[11]
  outcome: inactive
[12]
  outcome: inactive
[13]
  outcome: inactive
[14]
  outcome: inactive
[15]
  AC50: 1.68 µM (active)
[16]
  outcome: inactive
[17]
  outcome: inactive
[18]
  outcome: inactive
[19]
  outcome: inactive
[20]
  outcome: inactive
